Data on 28 molecules can be found in PubChem BioAssay.

Each structure is given as a SMILES string. Calls of active or inactive are those of the source.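 How the source made its calls: active means compounds whose cell count with miR-34 switched on is under 0.7 times the count with it off; inactive means the rest.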

This assay can be described thus: sensitizers of A549 cells to miR-34 induction, primary screen, imaging, A549 dox-inducible miR-34, nuclei and caspase counts (AID 1347080). Further: test concentration not given here. The settings on record: A549 miR-34 inducible, Hoechst nuclei count, 48 h.
Where [1] appears, read: stronger effect = lower value, cell number ratio, induced over uninduced.
[2] abbreviates: measured here: relative caspase fold change +Dox/-Dox.
The mark [3] stands for this setting: measured here: total cells with miR-34 induction, stronger effect = lower value.
Where [4] appears, read: measured here: total cells without miR-34 induction.

With `CCCCC[C@H](O)/C=C/[C@H]1C2COC(C2)[C@@H]1C/C=C/CCCC(=O)O` (some centres not stated), the fold change is, setting by setting: under setting [1], 0.903 (inactive); under setting [2], 0.876. The cell count was found to be 5790 under setting [3] and 6410 under setting [4].

Regarding `CC(C)CC[C@@H](O)[C@@H](C)C1CCC2C3CC=C4C[C@@H](O)CC[C@]4(C)C3CC[C@@]21C` (some centres not stated), the fold change is, setting by setting: under setting [1], 0.933 (inactive); under setting [2], 1.03. Also, the cell count under setting [3] was determined as 5170 and the cell count under setting [4] was determined as 5530.

Take `CCCCCCCCCC(=O)N[C@@H](Cc1c[nH]c2ccccc12)C(=O)N[C@@H](CC(N)=O)C(=O)N[C@@H](CC(=O)O)C(=O)N[C@@H]1C(=O)NCC(=O)N[C@@H](CCCN)C(=O)N[C@@H](CC(=O)O)C(=O)N[C@H](C)C(=O)N[C@@H](CC(=O)O)C(=O)NCC(=O)N[C@H](CO)C(=O)NC([C@@H](C)CC(=O)O)C(=O)N[C@@H](CC(=O)c2ccccc2N)C(=O)OC1C` (some centres not stated): the fold change under setting [1] is 0.953 (inactive) and the fold change under setting [2] is 0.725. In addition, the cell count amounted to 8550 under setting [3] and 8980 under setting [4].

Regarding `O=C(O)CCC/C=C\C[C@H]1C(=O)C=C[C@@H]1CC[C@@H](O)CCc1ccccc1`, the fold change under setting [1] is 0.93 (inactive) and the fold change under setting [2] was found to be 1.2. Besides, the cell count by setting is: under setting [3], 6220; under setting [4], 6690.

With `CCCCCCCC/C=C\CCCCCCCC(=O)OCC(O)COP(=O)(O)O` (configuration not stated), the fold change was 1.12 (inactive) under setting [1] and 0.696 under setting [2]. Besides, the cell count by setting is: under setting [3], 5760; under setting [4], 5140.

For `CCCCC[C@H](O)/C=C/[C@@H]1[C@@H](C/C=C\CCCC(=O)N(C)C)[C@@H](O)C[C@H]1O`, the fold change was 0.94 (inactive) under setting [1] and 1.13 under setting [2]. Also, the cell count is, setting by setting: under setting [3], 5150; under setting [4], 5480.

Turning to `CC(C)OC(=O)CCC/C=C\C[C@@H]1[C@@H](/C=C/[C@H](O)CCc2ccccc2)[C@H](O)C[C@@H]1O`, the fold change under setting [1] is 0.945 (inactive) and the fold change under setting [2] is 1.74. Besides, the cell count reads like this: under setting [3], 6060; under setting [4], 6410.

For `Clc1ccc(/C=C/c2cc(Cl)cc(Cl)c2)cc1`, the fold change is, setting by setting: under setting [1], 1.02 (inactive); under setting [2], 0.743. In addition, the cell count under setting [3] is 5370 and the cell count under setting [4] worked out at 5270.

As to `CCN(CC)C(=O)CCC/C=C\C[C@@H]1[C@@H](/C=C/[C@@H](O)CCc2ccccc2)[C@H](O)C[C@@H]1O`, the fold change under setting [1] is 0.995 (inactive) and the fold change under setting [2] amounted to 1.45. For the same molecule, the cell count runs as follows: under setting [3], 5990; under setting [4], 6020.

As to `C#CCCC[C@@H](O)CCCCCCCCCCC(=O)O`, the fold change was 0.902 (inactive) under setting [1] and 1.14 under setting [2]. Besides, the cell count by setting is: under setting [3], 5310; under setting [4], 5890.

With `CCCCCC/C=C\CCCC(=O)CC(=O)N[C@H]1CCOC1=O`, the fold change runs as follows: under setting [1], 1.06 (inactive); under setting [2], 1.36. Also, the cell count was determined as 6290 under setting [3] and 5940 under setting [4].

For `Nc1nc2c([nH]c(=O)n2[C@@H]2O[C@H](CO)[C@@H](O)[C@H]2O)c(=O)[nH]1`, the fold change under setting [1] is 1.03 (inactive) and the fold change under setting [2] came out at 0.878. In addition, the cell count came out at 5770 under setting [3] and 5600 under setting [4].

On to `CCCCCCCCCCCCCCCNC(=O)C1CCCCC1`, for which the fold change was 1.13 (inactive) under setting [1] and 0.274 under setting [2]. Moreover, the cell count by setting is: under setting [3], 6830; under setting [4], 6070.

Take `CCCOCCCCCCCCCC(=O)O`: the fold change is 1.02 (inactive) under setting [1] and 1.03 under setting [2]. The cell count under setting [3] came to 6150 and the cell count under setting [4] is 6040.

For `CCCCCNC1=C(c2cn(C)c3ccccc23)C(=O)N(C)C1=O`, the fold change was 0.981 (inactive) under setting [1] and 1.69 under setting [2]. Further, the cell count runs as follows: under setting [3], 6020; under setting [4], 6140.

For the molecule `O=C1O/C(=C/Br)CC[C@@H]1c1cccc2ccccc12`, the fold change by setting is: under setting [1], 0.956 (inactive); under setting [2], 0.986. Also, the cell count by setting is: under setting [3], 5530; under setting [4], 5790.

For `CCCCCC(=O)CC[C@H]1C(=O)C=C[C@@H]1C/C=C\CCCC(=O)O`, the fold change is 0.989 (inactive) under setting [1] and 0.66 under setting [2]. The cell count under setting [3] was determined as 5270 and the cell count under setting [4] came out at 5330.

Turning to `CCc1c(OCCCCCC(C)(C)c2nn[nH]n2)cc(O)cc1C(C)=O`, the fold change by setting is: under setting [1], 1.03 (inactive); under setting [2], 0.73. Moreover, the cell count is, setting by setting: under setting [3], 6030; under setting [4], 5840.

With `O=C1OC2(c3ccc(O)cc3Oc3cc(OS(=O)(=O)c4c(F)c(F)c(F)c(F)c4F)ccc32)c2ccccc21` (configuration not stated), the fold change is 1.09 (inactive) under setting [1] and 0.755 under setting [2]. Besides, the cell count was 6600 under setting [3] and 6070 under setting [4].

Turning to `CCCCCOc1ccccc1C(O)CC#CCCCC(=O)OC` (configuration not stated), the fold change is, setting by setting: under setting [1], 0.937 (inactive); under setting [2], 1.89. The cell count is, setting by setting: under setting [3], 5930; under setting [4], 6340.

Regarding `C[C@]12CC[C@@H]3c4cc(O)c(O)cc4CC[C@H]3[C@@H]1CC[C@@H]2O`, the fold change under setting [1] is 0.847 (inactive) and the fold change under setting [2] was 2.78. In addition, the cell count by setting is: under setting [3], 5010; under setting [4], 5920.

On to `CCCCCCCCCSCCCCCCCC(=O)O`, for which the fold change reads like this: under setting [1], 0.943 (inactive); under setting [2], 0.653. For the same molecule, the cell count under setting [3] was found to be 5310 and the cell count under setting [4] was 5640.

In the case of `CC1CCN=C(N)C1` (configuration not stated), the fold change under setting [1] was 0.966 (inactive) and the fold change under setting [2] came to 0.767. In addition, the cell count reads like this: under setting [3], 6190; under setting [4], 6410.

On to `CCCCC[C@H](O)/C=C/[C@H]1[C@H](O)CC(=O)[C@H]1C/C=C\CCCC(=O)O`, for which the fold change is 0.969 (inactive) under setting [1] and 1.41 under setting [2]. For the same molecule, the cell count was found to be 5730 under setting [3] and 5910 under setting [4].

For `CC[C@@H]1/C=C(\C)C[C@H](C)C[C@H](OC)[C@H]2O[C@@](O)(C(=O)C(=O)N3CCCC[C@H]3C(=O)O[C@H](/C(C)=C/[C@@H]3CC[C@@H](O)[C@H](OC)C3)[C@H](C)[C@@H](O)CC1=O)[C@H](C)C[C@@H]2OC`, the fold change under setting [1] was 0.914 (inactive) and the fold change under setting [2] turned out to be 1.28. Moreover, the cell count under setting [3] was 3590 and the cell count under setting [4] is 3930.

`CN(C)c1cc(NC(=O)CNC(C)(C)C)c(O)c2c1C[C@H]1C[C@@H]3C(C(=O)C(C(N)=O)=C(O)[C@H]3N(C)C)C(=O)C1=C2O` (some centres not stated): the fold change runs as follows: under setting [1], 0.886 (inactive); under setting [2], 0.781. For the same molecule, the cell count came to 8740 under setting [3] and 9860 under setting [4].

On to `CCCCC[C@@](C)(O)/C=C/[C@@H]1C(C/C=C\CCCC(=O)O)[C@@H](O)C[C@H]1O` (some centres not stated), for which the fold change under setting [1] is 0.939 (inactive) and the fold change under setting [2] was 1.76. Moreover, the cell count was determined as 6110 under setting [3] and 6510 under setting [4].

Consider `CC/C=C\C/C=C\C/C=C\C/C=C\CCCCCCC(=O)OCC`, for which the fold change was 0.858 (inactive) under setting [1] and 2.1 under setting [2]. The cell count is, setting by setting: under setting [3], 5560; under setting [4], 6480.
